From the supplement of paper PMC4894684 come the findings set out here.

Structures can show the parent of a compound that is named as a salt. ± gives the standard deviation of the averaged measurements.

The experiment deals with Toxoplasma gondii RH (in HFF). The experiment in a line: parasite growth relative to the screen mean (all compounds = 100%); higher = less inhibition of parasite growth. Conditions: 5 µM; 72 h; oxygen 21 %. The method in brief: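 Parasite growth was reported relative to the screen mean. In that scale, the mean of all compounds equals 100%, and values are averaged over two screens. Compounds from 10 mM DMSO stocks were pin-transferred to 5 µM final onto confluent human foreskin fibroblasts in 96-well plates, infected within 2 h with RH β-Gal–GFP Toxoplasma (MOI 1:5) and grown 72 h at 21% O2, with parasite number read by a CPRG β-Gal assay against in-plate standard curves. Uninfected host-cell viability was checked with CellTiter-Blue.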
In the case of `Fc1ccc(C(c2ccc(F)cc2)N2CCN(C/C=C/c3ccccc3)CC2)cc1` [Flunarizine dihydrochloride], the parasite growth was 56.3 ± 12%.

`COc1cc(COc2cc(N)c(Cl)cc2C(=O)CCC2CCN(CCNS(C)(=O)=O)CC2)cc(OC)c1` registered a parasite growth of 28.1 ± 16%.

`Nc1nc2c(ccc3ccccc32)s1` yielded a parasite growth of 158 ± 11%.

Consider `CC1Nc2ccc(Cl)cc2S(=O)(=O)N1` (centres undefined), for which the parasite growth came out at 105 ± 84%.

`CC(Cc1ccc(O)c(O)c1)(NN)C(=O)O` [(S)-(-)-Carbidopa] had a parasite growth of 147 ± 34%.

For the compound `CN(C)CCCSC(=N)N` [Dimaprit dihydrochloride], the parasite growth stood at 73.36 ± 0.62%.

`CN(CC[C@@H](Oc1ccc(-c2ccccc2)cc1)c1ccc(F)cc1)CC(=O)O` [ALX 5407 hydrochloride]: the parasite growth was 136 ± 5.8%.

The compound `O=[N+]([O-])c1cc(Cl)ccc1S(=O)(=O)N1CCN(Cc2ccccc2)CC1` had a parasite growth of 130 ± 24%.

Compound `c1ccc2sc(N3CCN(Cc4ccc5c(c4)OCO5)CC3)nc2c1` [2-[1-(4-Piperonyl)piperazinyl]benzothiazole] returned a parasite growth of 113 ± 20%.

The compound `N=C(N)c1ccc(N2CCN(C3CCN(CC(=O)O)CC3)CC2)cc1` gave a parasite growth of 128 ± 33%.

With `CC(=O)N1CCN(C)CC1` [1-Acetyl-4-methylpiperazine hydrochloride], the parasite growth was determined as 109 ± 40%.

`Cc1nn(C)c2nc(NNC(=O)Nc3cc(Cl)nc(Cl)c3)cc(C(C)C)c12` displayed a parasite growth of 97.4 ± 3%.

Take `O=C(Nc1ccncc1)c1cc([N+](=O)[O-])ccc1Cl`: the parasite growth is below 0%.

`CC(C)c1ccccc1S(=O)(=O)c1cc(N)c2ncccc2c1[N+](=O)[O-]` had a parasite growth of 88.4 ± 2.1%.

In turn, `CC(C)NCC(O)c1ccc2ccccc2c1` (centres undefined) [Pronethalol hydrochloride] displayed a parasite growth of 117 ± 28%.

`CC(C)C(=O)c1c(C(C)C)nn2ccccc12` [Ibudilast] registered a parasite growth of 75.7 ± 12%.

In turn, `CNCCCCOc1ccccc1Cc1ccccc1` [Bifemelane hydrochloride] yielded a parasite growth of 43.6 ± 3.2%.

`CCCCCCCCCCCC1=C(O)C(=O)C=C(O)C1=O` [Embelin] gave a parasite growth of 122 ± 4.3%.

In turn, `O=S(=O)(NCCNC/C=C/c1ccc(Br)cc1)c1cccc2cnccc12` [H 89 dihydrochloride] gave a parasite growth of 26.2 ± 27%.

In turn, `CCOC(=O)C1=C(COCCN)NC(C)=C(C(=O)OC)C1c1ccccc1Cl` (centres undefined) [Amlodipine besylate] gave a parasite growth of 87.9 ± 30%.

On to `O=S(=O)(c1cccc2c(Cl)cccc12)N1CCCNCC1` [ML 9 hydrochloride], for which the parasite growth came to 122 ± 19%.

`CCCCCCCCCCCCCCCCn1cc[n+](Cc2ccccc2)c1C` displayed a parasite growth below 0%.

`Nc1ncnc2c1nc(Br)n2[C@@H]1O[C@@H]2COP(=O)(O)O[C@H]2[C@H]1O` [8-Bromo-cAMP, sodium salt] displayed a parasite growth of 125 ± 25%.

Compound `c1cc(CN2CCCCC2)cc(OCCCNc2nc3ccccc3s2)c1` [Zolantidine dimaleate] gave a parasite growth of 112 ± 4.6%.

`CCCCn1c(=O)c2[nH]c(C34CC5CC(CC3C5)C4)nc2n(CCCO)c1=O` showed a parasite growth of 101 ± 16%.

Compound `O=c1ncccn1[C@@H]1O[C@H](CO)[C@@H](O)[C@H]1O` [Zebularine] came in with a parasite growth of 119 ± 12%.

In turn, `NC(C(=O)O)c1ccc(C(=O)O)c(C(=O)O)c1` (centres undefined) had a parasite growth of 141 ± 3%.

Compound `N=C(CC(O)COc1ccccc1-c1ccccc1)N1CCCCC1` (centres undefined) returned a parasite growth of 95.8 ± 34%.

As for `N=C(N)N/N=C/c1c(Cl)cccc1Cl` [Guanabenz acetate], the parasite growth was determined as 99.52 ± 0.3%.

`Cc1ccc2c(=O)c3ccccc3n(CCCN)c2c1C` returned a parasite growth below 0%.

With `CC[C@H](C)C(=O)O[C@H]1C[C@H](O)C=C2C=C[C@H](C)[C@H](CC[C@@H](O)C[C@@H](O)CC(=O)O)[C@H]21` [Pravastatin sodium salt], the parasite growth was found to be 127 ± 9.5%.

Consider `O=C(CCCN1CCC(O)(c2ccc(Cl)cc2)CC1)c1ccc(F)cc1` [Haloperidol hydrochloride], for which the parasite growth is 134 ± 39%.

As to `N=C(N)NC(=N)Nc1ccccc1` [1-Phenylbiguanide hydrochloride], the parasite growth amounted to 91.9 ± 21%.

The compound `CC(=O)Nc1ccc(O)cc1` [Acetaminophen] registered a parasite growth of 105 ± 2.7%.

Regarding `CC(=O)N[C@@H](CC(=O)N[C@@H](CCC(=O)O)C(=O)O)C(=O)O` [Spaglumic acid], the parasite growth stood at 131 ± 6.6%.

The compound `CC(/C=C/c1cccc(Oc2ccc(F)cc2)c1)N(O)C(N)=O` (centres undefined) displayed a parasite growth of 184 ± 12%.

As to `CC1(C)C(=O)NC2=C1C(=O)C(=O)c1ccccc12`, the parasite growth is below 0%.

In turn, `CC[N+](CC)(CC)CCOc1ccc(/C=C/c2ccccc2)cc1` registered a parasite growth of 99.2 ± 19%.

`O=C(OCCN1CCOCC1)C1(c2ccccc2)CCCCC1` [PRE-084 hydrochloride]: the parasite growth is 99.6 ± 19%.
